# Data from PubChem BioAssay AID1053180 (Broad Institute, 2014).
# Hit rate of the full screen: of about 9,600 compounds, about 20 (0.2%) were called active. The sample holds actives, similar compounds and a random draw of the others, so the mix is not that of the screen. Values without a mark were called inactive.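 The calls were made as follows: active = highest normalized replicate activity of 15 or more, or at least half the replicates reach 15 or more; inactive = neither condition met.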
# Experiment: Pax4 mRNA upregulation in alpha cells – RT-PCR, mouse alpha TC1 cells, single point, primary screen (AID 1053180);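 also: Pax4 Ct normalized to GAPDH with activation seen as lower delta delta Ct; plate controls were plate neutral control wells for no effect and Pax4 plasmid positive control for full effect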
# Details: Pax4 mRNA qPCR, 6 days, at 10 µM, stronger effect = higher value, 100% = Pax4 plasmid added at qPCR
row,SMILES,activation
1,COc1ccc(S(=O)(=O)N2C[C@H](O)COC[C@@H]3O[C@@H](CC(=O)N[C@H]4CCN(Cc5ccccc5)C4)CC[C@H]32)cc1,-0.0135%
2,CO[C@@H](CN(C)Cc1cc(F)ccc1F)[C@@H](C)CN(C(=O)Nc1ccc(C(F)(F)F)cc1)[C@H](C)CO,19.2% (active)
3,CO[C@H](CN(C)C(=O)C1CCOCC1)[C@@H](C)CN(C(=O)Nc1ccc(C(F)(F)F)cc1)[C@@H](C)CO,0.0085%
4,CN(C)CC(=O)N1[C@H](C(=O)Nc2nccs2)[C@@H](CO)[C@@H]2Cn3c(ccc(C4=CCCCC4)c3=O)[C@@H]21,0%
5,C[C@H](NC(=O)C[C@H]1C=C[C@@H](NC(=O)c2cccnc2)[C@H](CO)O1)c1ccccc1,0.0005%
6,COc1ccc2c3c(n(C)c2c1)[C@@H](CO)N(CC1CC1)CC31CN(C(=O)c2ccc3c(c2)OCO3)C1,8.42% (active)
7,CCCN1C[C@H](C)[C@H](OC)CN(C)C(=O)c2ccc(NS(=O)(=O)c3cn(C)cn3)cc2OC[C@@H]1C,0.0005%
8,CCCNC(=O)[C@H]1[C@H](CO)[C@H]2Cn3c(ccc(/C=C/c4ccccc4)c3=O)[C@H]2N1CC1CC1,0%
9,CC[C@H]1C/C=C\C[C@@H](c2ccccc2)NC(=O)CCC(=O)N1,-0.01%
10,COCC(=O)N1CCC2(CC1)CN(Cc1ccccc1Cl)[C@H](CO)c1[nH]c3cc(OC)ccc3c12,0.0015%
11,O=C(Nc1ccccc1)N1CC(=O)N2[C@@H](CO)[C@H](c3ccc(C#CC4CCCCC4)cc3)[C@@H]2C1,0%
12,C[C@@H]1CNC(=O)[C@H](Cc2ccc(C(F)(F)F)cc2)CCn2nncc2COC1,0.259%
13,O=C(c1cccc(F)c1)N1CC(=O)N2[C@@H](CO)[C@H](c3ccc(C4=CCCCC4)cc3)[C@@H]2C1,0.025%
14,CN(C)C(=O)c1ccc(-c2ccc([C@@H]3[C@@H](CO)N4C(=O)CN(C(=O)CC5CC5)C[C@H]34)cc2)cc1,0.005%
15,N#C[C@@H]1[C@@H](c2ccccc2-c2ccccc2F)[C@@H](CO)N1C(=O)Cc1ccccc1,0.0105%
16,C[C@@H]1CCCCO[C@@H](CN(C)S(=O)(=O)c2ccc(F)cc2)[C@H](C)CN([C@@H](C)CO)C(=O)c2cc(N(C)C)ccc2O1,0.002%
17,CO[C@H]1CN(C)C(=O)c2cc(NC(=O)Nc3cccc(Cl)c3)ccc2OC[C@H](C)N(C(=O)Nc2c(C)noc2C)C[C@@H]1C,0.004%
18,COc1ccc2c3c(n(C)c2c1)[C@H](CO)N(S(=O)(=O)c1ccc(C)cc1)CC31CCN(C)CC1,0.052%
19,N#C[C@H]1[C@@H](c2ccccc2-c2cccc(F)c2)[C@H](CO)N1C(=O)CN1CCOCC1,0.006%
20,CO[C@@H]1CN(C)C(=O)c2ccc(NC(=O)c3ccccc3F)cc2OC[C@H](C)N(C)C[C@H]1C,0.0025%
21,CCCC(=O)N1CC2(C1)CN(C(=O)c1ccc(F)cc1)[C@H](CO)c1[nH]c3cc(OC)ccc3c12,0.003%
22,O=S(=O)(c1ccc(F)cc1)N1CCCCN2[C@H](CO)[C@H](c3ccc(-c4cncnc4)cc3)[C@H]2C1,0.001%

row,SMILES,activation
1,O=C(NC[C@@H]1[C@@H](c2ccccc2)[C@@H](CO)N1Cc1ccccn1)C1CCCC1,-0.003%
2,COCC(=O)N1CC(=O)N2[C@H](CO)[C@H](c3ccc(-c4ccccc4F)cc3)[C@@H]2C1,0%
3,Cc1noc(C)c1S(=O)(=O)N(C)C[C@H]1Oc2c(NS(=O)(=O)c3cn(C)cn3)cccc2C(=O)N([C@@H](C)CO)C[C@@H]1C,-0.005%
4,C/C=C/c1ccc(C2[C@@H]3CN(S(=O)(=O)c4ccccc4F)C[C@H]2N3)cc1 (stereo not given in full),0.01%
5,CO[C@H]1CN(C)C(=O)c2ccc(NC(=O)c3nc4ccccc4s3)cc2OC[C@H](C)N(Cc2cccnc2)C[C@@H]1C,0.009%
6,O=C1CN(S(=O)(=O)c2cccc(F)c2)C[C@@H]2[C@@H](c3ccc(C4=CCCC4)cc3)[C@H](CO)N12,0.006%
7,COc1ccc2c3c([nH]c2c1)[C@H](CO)N(Cc1ccccc1F)CC31CN(CC2CC2)C1,0.011%
8,C[C@@H]1CCCCO[C@@H](CN(C)CC2CCCCC2)[C@H](C)CN([C@H](C)CO)C(=O)c2cc(NS(C)(=O)=O)ccc2O1,-0.001%
9,C[C@H]1CNC(=O)[C@H](Cc2ccc(C(F)(F)F)cc2)CCn2nncc2COC1,2.47%
10,C[C@H](CO)N1C[C@H](C)[C@@H](CN(C)Cc2ccccc2)Oc2c(NC(=O)Cc3cn(C)c4ccccc34)cccc2C1=O,13.8% (active)
11,Cc1noc(C)c1S(=O)(=O)N(C)C[C@H]1Oc2ccc(NC(=O)c3ccncc3)cc2CC(=O)N([C@H](C)CO)C[C@H]1C,-0.009%
12,O=C(CC1CC1)N1CC[C@@H]2[C@H]1c1cc(-c3ccc(F)cc3)ccc1N[C@@H]2CO,0.0045%
13,COCC(=O)N1C[C@@H](C)[C@@H](OC)CN(C)C(=O)c2ccc(NC(=O)Nc3cccc(F)c3)cc2OC[C@H]1C,-0.0005%
14,CN(C)C(=O)C[C@H]1C[C@@H]2c3cc(NC(=O)Nc4ccc(F)cc4)ccc3O[C@@H]2[C@@H](CO)O1,0.013%
15,CN1C(=O)c2cc(NC(=O)c3cscn3)ccc2OC[C@H]2O[C@H](CC(=O)NCc3ccc(Cl)c(Cl)c3)CC[C@@H]21,0.0025%
16,CN1C(=O)c2cc(NC(=O)C3CCOCC3)ccc2OC[C@@H]2O[C@H](CC(=O)NCCc3ccncc3)CC[C@H]21,0.0015%
17,O=C(C[C@@H]1C[C@@H]2c3cc(NC(=O)c4ccc5c(c4)OCO5)ccc3O[C@@H]2[C@H](CO)O1)NCCN1CCCCC1,-0.001%
18,CCCN(C)C[C@H]1OCCCC[C@@H](C)Oc2ccc(NC(=O)CCCN(C)C)cc2C(=O)N([C@H](C)CO)C[C@@H]1C,0.002%
19,CO[C@H]1CN(C)C(=O)c2cc(NC(=O)C3CCCCC3)ccc2OC[C@@H](C)N(C(=O)c2ccccc2)C[C@@H]1C,-0.0005%
20,CC(C)CC#Cc1ccc([C@H]2[C@@H](CO)N3CCCCN(C(=O)Nc4ccccc4)C[C@@H]23)cc1,0.0025%
21,O=C(C[C@@H]1CC[C@@H]2[C@H](COC[C@@H](O)CN2Cc2cc(F)ccc2F)O1)NCc1ccc(Oc2ccccc2)cc1,0.098%
22,C[C@@H]1CCCCO[C@H](CN(C)C(=O)Nc2ccc3c(c2)OCO3)[C@H](C)CN([C@H](C)CO)C(=O)c2cc(NS(=O)(=O)c3ccc(F)cc3)ccc2O1,0.0035%

row,SMILES,activation
1,O=C(C1CCOCC1)N1CC(=O)N2[C@H](CO)[C@@H](c3ccc(/C=C/c4ccccc4)cc3)[C@H]2C1,0.002%
2,C[C@@H]1CN([C@H](C)CO)C(=O)c2ccccc2-c2ccccc2CO[C@@H]1CN(C)Cc1ccc2c(c1)OCCN2C,0.075%
3,C/C=C/c1ccc([C@H]2[C@@H](CO)N3C(=O)CN(Cc4ccc(F)cc4)C[C@H]23)cc1,0%
4,CC(=O)N1[C@@H]2Cn3c(ccc(-c4cccnc4)c3=O)[C@H]1[C@@H](C(=O)NC1Cc3ccccc3C1)[C@@H]2CO,0%
5,COCC(=O)N1[C@H](CO)[C@@H]2c3ccccc3N(C)C[C@@H]21,0.0025%
6,C[C@H]1CN([C@@H](C)CO)C(=O)c2cc(NS(=O)(=O)c3ccc(F)cc3)ccc2O[C@H]1CN(C)C(=O)Nc1ccccc1,0.002%
7,COc1cccc(-c2ccc3c(c2)O[C@H](CN(C)Cc2cccnc2)[C@H](C)CN([C@@H](C)CO)S3(=O)=O)c1,0.057%
8,O=C(C[C@@H]1CC[C@H]2[C@@H](COC[C@H](O)CN2S(=O)(=O)c2cccc(F)c2)O1)NCc1ccncn1,0.011%
9,COc1ccc(C[C@@H]2CCn3cc(nn3)COC[C@H](C)NC2=O)cc1,0.0005%
10,C[C@@H]1CN([C@H](C)CO)C(=O)c2cc(NS(=O)(=O)c3ccccc3)ccc2O[C@@H](C)CCCCO[C@@H]1CN(C)C(=O)C1CCCCC1,-0.001%
11,CCC(=O)N1[C@H](CO)[C@@H]2c3ccccc3N(C(=O)Nc3ccc(Cl)cc3)C[C@@H]21,-0.0015%
12,O=C(NC1CCCC1)[C@@H]1[C@@H](CO)[C@@H]2Cn3c(ccc(C4=CCCCC4)c3=O)[C@H]1N2CC1CC1,0%
13,C[C@H]1CN([C@@H](C)CO)C(=O)c2cccc(NC(=O)c3cnccn3)c2O[C@@H]1CN(C)C(=O)NC1CCCCC1,0.0055%
14,N#C[C@@H]1[C@@H](c2ccccc2-c2ccccc2F)[C@H](CO)N1C(=O)Cc1ccccc1,0.001%
15,Cc1ccccc1S(=O)(=O)N1C[C@@H]2N[C@H](C1)C2c1ccc(/C=C/c2ccccc2)cc1 (stereo not given in full),0.183%
16,CN(C)c1ccc2c(c1)[C@@H]1C[C@@H](CC(=O)NC3CCCCC3)O[C@@H](CO)[C@@H]1O2,0.029%
17,CS(=O)(=O)Nc1ccc2c(c1)[C@@H]1C[C@@H](CC(=O)NCc3cc(F)ccc3F)O[C@H](CO)[C@@H]1O2,0.007%
18,COc1ccc(S(=O)(=O)Nc2ccc3c(c2)CC(=O)N([C@H](C)CO)C[C@@H](C)[C@H](CN(C)Cc2ccc(C(=O)Nc4ccccc4N)cc2)O3)cc1,0.03%
19,C/C=C/c1ccc([C@@H]2[C@H](CO)N(C(C)=O)[C@H]2CNC(=O)c2ccccc2)cc1,0.0015%
20,C[C@@H]1CN([C@H](C)CO)C(=O)CCCn2nncc2CO[C@@H]1CN(C)Cc1ccccc1C(=O)O,-0.0005%
21,O=C(CN1CCOCC1)N1CC[C@@H]2[C@@H](CO)Nc3ccc(-c4ccccc4F)cc3[C@@H]21,0.001%
